{"source": "PubChem BioAssay (Tox21)", "key": {"[1]": {"assay": "qHTS assay to identify small molecule antagonists of the glucocorticoid receptor (GR) signaling pathway - cell viability counter screen (AID 720693); also: nearly all actives have a fitted effect of over 55% in size"}, "[2]": {"assay": "qHTS assay to identify small molecule antagonists of the thyroid receptor (TR) signaling pathway - cell viability counter screen (AID 743064); also: nearly all actives have a fitted effect of over 50% in size; also: potency is read from the fitted curve at half-maximal effect", "in_short": "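Plate GH3.TRE-Luc cells; incubate 4 h at 37 °C; add compound, then T3 to 1 nM final; incubate 23.5 h; add CellTiter-Fluor; incubate 30 min at 37 °C, 5% CO2; read fluorescence.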"}, "[3]": {"assay": "qHTS assay to identify small molecule antagonists of the thyroid receptor (TR) signaling pathway (AID 743065); also: nearly all actives have a fitted effect of over 55% in size; also: potency is read from the fitted curve at half-maximal effect", "in_short": "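GH3.TRE-Luc rat pituitary cells carrying two TR response elements driving luciferase were plated for 4 h, given compound plus 1 nM T3 (final), and incubated 23.5 h at 37 C. ONE-Glo luminescence measured reporter inhibition; CellTiter-Fluor fluorescence tracked cytotoxicity.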"}, "[4]": {"system": "thyroid hormone receptor (rat, GH3 cells)", "assay": "qHTS assay to identify small molecule agonists of the thyroid receptor (TR) signaling pathway (AID 743066; calls by dose curve)"}, "[5]": {"molecular_target": "Estrogen receptor (Homo sapiens) (UniProt P03372)", "sequence (P03372 whole entry, looked up)": "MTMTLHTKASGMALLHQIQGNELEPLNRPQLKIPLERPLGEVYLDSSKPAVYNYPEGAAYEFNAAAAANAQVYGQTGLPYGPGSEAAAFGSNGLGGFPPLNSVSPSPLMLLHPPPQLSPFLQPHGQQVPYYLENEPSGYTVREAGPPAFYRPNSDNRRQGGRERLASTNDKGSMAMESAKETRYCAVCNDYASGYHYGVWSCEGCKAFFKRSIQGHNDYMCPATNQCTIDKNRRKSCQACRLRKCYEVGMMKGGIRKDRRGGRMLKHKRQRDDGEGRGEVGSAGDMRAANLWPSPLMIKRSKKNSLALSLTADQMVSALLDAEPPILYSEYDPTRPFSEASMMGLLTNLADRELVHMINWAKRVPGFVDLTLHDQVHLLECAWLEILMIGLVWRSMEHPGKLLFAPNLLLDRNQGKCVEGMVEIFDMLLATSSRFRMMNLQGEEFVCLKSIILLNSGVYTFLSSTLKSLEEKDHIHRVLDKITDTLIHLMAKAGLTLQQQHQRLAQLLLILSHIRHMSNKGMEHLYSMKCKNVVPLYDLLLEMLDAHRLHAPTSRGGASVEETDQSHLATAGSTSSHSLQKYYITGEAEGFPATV", "assay": "qHTS assay to identify small molecule antagonists of the estrogen receptor alpha (ER-alpha) signaling pathway (AID 743069; active = well fitted curve in the direction sought with a large enough effect in the signal ratio in the repeat runs, not every such curve was filed as active; inconclusive = weak or mixed curves, or effect the other way; inactive = no such curve, though single readings can be large or run the other way; the % refers to the signal ratio; also: potency is read from the fitted curve at half-maximal effect)", "in_short": "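HEK293 cells stably carrying an ER-alpha-UAS-bla beta-lactamase reporter were pre-cultured overnight in 2% charcoal-stripped FBS medium. Test compounds in DMSO were added together with 17beta-estradiol for 18 hr at 37C. Read-out was fluorescence after 2 hr with LiveBLAzer B/G FRET substrate at room temperature.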"}, "[6]": {"assay": "qHTS assay to identify small molecule antagonists of the estrogen receptor alpha (ER-alpha) signaling pathway - cell viability counter screen (AID 743074; calls by dose curve; also: nearly all actives have a fitted effect of over 45% in size)"}, "[7]": {"molecular_target": "Estrogen receptor (Homo sapiens) (UniProt P03372)", "assay": "qHTS assay to identify small molecule agonists of the estrogen receptor alpha (ER-alpha) signaling pathway (AID 743075; calls by dose curve; also: potency is read from the fitted curve at half-maximal effect)"}, "[8]": {"molecular_target": "Estrogen receptor (Homo sapiens) (UniProt P03372)", "assay": "qHTS assay to identify small molecule agonists of the estrogen receptor alpha (ER-alpha) signaling pathway using the BG1 cell line (AID 743079); also: nearly all actives have a fitted effect of over 20% in size; also: potency is read from the fitted curve at half-maximal effect", "settings": "BG1Luc4E2 cells, ERE-luciferase agonist, 22 h; activation: at 70.3 µM (top of the series)"}, "Aromatase (Homo sapiens)": {"molecular_target": "Aromatase (Homo sapiens) (UniProt P11511)", "sequence (P11511 whole entry, looked up)": "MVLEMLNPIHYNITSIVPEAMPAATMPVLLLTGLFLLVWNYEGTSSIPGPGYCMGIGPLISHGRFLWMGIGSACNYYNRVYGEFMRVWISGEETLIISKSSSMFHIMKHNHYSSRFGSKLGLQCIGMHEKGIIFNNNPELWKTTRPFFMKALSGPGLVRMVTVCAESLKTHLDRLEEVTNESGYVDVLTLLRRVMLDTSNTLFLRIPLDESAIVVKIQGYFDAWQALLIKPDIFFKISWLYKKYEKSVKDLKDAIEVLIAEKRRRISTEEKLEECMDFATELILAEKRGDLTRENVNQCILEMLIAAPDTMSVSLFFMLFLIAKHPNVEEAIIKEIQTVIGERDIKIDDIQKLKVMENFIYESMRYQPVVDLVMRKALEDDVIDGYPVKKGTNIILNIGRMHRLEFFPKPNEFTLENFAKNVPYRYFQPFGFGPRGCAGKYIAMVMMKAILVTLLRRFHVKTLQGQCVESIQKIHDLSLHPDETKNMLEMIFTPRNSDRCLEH", "assay": "qHTS assay to identify aromatase inhibitors (AID 743083); also: nearly all actives have a fitted effect of over 55% in size; also: potency is read from the fitted curve at half-maximal effect"}, "[9]": {"assay": "qHTS assay for identifying genotoxic compounds that show differential cytotoxicity against isogenic chicken DT40 cell lines with known DNA damage response pathways - wild type cell line (AID 743012); also: potency is read from the fitted curve at half-maximal effect; nearly all actives have a fitted effect of over 60% in size", "in_short": "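Parental DNA repair-proficient DT40 cells, 300 per well, were pre-incubated ~0.5 h at 37 C/5% CO2, pin-dosed with compounds in DMSO, then incubated 40 h. Viability was read as CellTiter-Glo luminescence after 30 min at room temperature.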"}, "[10]": {"assay": "qHTS assay for identifying genotoxic compounds that show differential cytotoxicity against isogenic chicken DT40 cell lines with known DNA damage response pathways - Rev3 mutant cell line (AID 743014); also: nearly all actives have a fitted effect of over 55% in size; also: potency is read from the fitted curve at half-maximal effect"}, "[11]": {"assay": "qHTS assay for identifying genotoxic compounds that show differential cytotoxicity against isogenic chicken DT40 cell lines with known DNA damage response pathways - Rad54/Ku70 mutant cell line (AID 743015); also: potency is read from the fitted curve at half-maximal effect; nearly all actives have a fitted effect of over 60% in size"}, "[12]": {"assay": "qHTS assay to identify small molecule antagonists of the androgen receptor (AR) signaling pathway - cell viability counter screen (AID 743033; also: nearly all actives have a fitted effect of over 45% in size)"}, "[13]": {"assay": "qHTS assay to identify small molecule antagonists of the estrogen receptor alpha (ER-alpha) signaling pathway using the BG1 cell line (AID 743080; calls by dose curve; also: nearly all actives have a fitted effect of over 25% in size; also: potency is read from the fitted curve at half-maximal effect)", "in_short": "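Antagonist mode: compounds in DMSO were pinned onto BG1-Luc-4E2 cells alongside 17beta-estradiol agonist, incubated 21.5 h, and ERE-driven luciferase measured with ONE-Glo. Cytotoxicity was multiplexed using CellTiter-Fluor fluorescence.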"}, "[14]": {"assay": "qHTS assay to identify small molecule antagonists of the estrogen receptor alpha (ER-alpha) signaling pathway using the BG1 cell line - cell viability counter screen (AID 743081); also: nearly all actives have a fitted effect of over 45% in size"}, "[15]": {"assay": "qHTS assay to identify small molecule antagonists of the androgen receptor (AR) signaling pathway using the MDA cell line - cell viability counter screen (AID 743041; also: nearly all actives have a fitted effect of over 45% in size)", "in_short": "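MDA-kb2 AR-luc human breast carcinoma cells (MMTV-luciferase, AR/GR responsive) were treated with compounds plus R1881 agonist for 16 h at 37 °C. Viability was read as CellTiter-Fluor fluorescence in the same wells as the reporter assay.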"}, "[16]": {"molecular_target": "Androgen receptor (Homo sapiens) (UniProt P10275)", "sequence (P10275 whole entry, looked up)": "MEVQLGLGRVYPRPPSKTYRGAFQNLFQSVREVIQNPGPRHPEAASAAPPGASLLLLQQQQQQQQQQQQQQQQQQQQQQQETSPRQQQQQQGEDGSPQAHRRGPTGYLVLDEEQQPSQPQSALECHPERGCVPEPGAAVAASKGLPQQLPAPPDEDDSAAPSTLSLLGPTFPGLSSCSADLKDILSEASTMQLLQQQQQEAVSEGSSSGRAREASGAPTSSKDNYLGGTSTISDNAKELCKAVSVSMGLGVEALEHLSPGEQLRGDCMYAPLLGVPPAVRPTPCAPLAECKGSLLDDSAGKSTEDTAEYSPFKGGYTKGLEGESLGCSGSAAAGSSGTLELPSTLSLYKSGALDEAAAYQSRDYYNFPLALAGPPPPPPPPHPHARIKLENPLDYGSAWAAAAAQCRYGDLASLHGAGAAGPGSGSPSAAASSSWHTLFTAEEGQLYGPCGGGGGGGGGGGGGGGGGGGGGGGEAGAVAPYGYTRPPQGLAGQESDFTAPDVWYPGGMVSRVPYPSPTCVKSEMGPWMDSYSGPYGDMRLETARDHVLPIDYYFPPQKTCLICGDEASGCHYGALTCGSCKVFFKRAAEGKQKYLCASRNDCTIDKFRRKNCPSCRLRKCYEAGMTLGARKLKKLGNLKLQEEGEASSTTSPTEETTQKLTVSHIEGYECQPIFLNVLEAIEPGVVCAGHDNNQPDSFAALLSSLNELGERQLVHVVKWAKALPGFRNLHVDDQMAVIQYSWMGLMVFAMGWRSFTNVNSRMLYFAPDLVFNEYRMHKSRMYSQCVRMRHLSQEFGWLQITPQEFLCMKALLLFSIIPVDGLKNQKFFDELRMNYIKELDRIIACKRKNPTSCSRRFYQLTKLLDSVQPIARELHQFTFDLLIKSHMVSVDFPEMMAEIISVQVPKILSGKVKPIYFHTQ", "assay": "qHTS assay to identify small molecule agonists of the androgen receptor (AR) signaling pathway using the MDA cell line (AID 743040; also: nearly all actives have a fitted effect of over 20% in size)", "in_short": "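MDA-kb2 breast carcinoma cells stably carrying an MMTV-driven luciferase reporter (AR- and GR-responsive) were seeded and held 5 h at 37C, 0% CO2, then exposed to compounds in DMSO for 16 h. Luminescence was read 30 min after ONE-Glo addition.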"}}, "note": "Active and inactive are the calls of the source. Where a call stands in place of a potency, no number is given. Unless noted, calls follow the shape of the dose curve; as a rule, active = well fitted curve in the direction sought with a large enough effect in the repeat runs; inconclusive = weak or mixed curves; inactive = no such curve, though single readings can be large; an effect the other way counts as inactive or inconclusive."}
{"molecule": "O=C1OCCN1/N=C/c1ccc([N+](=O)[O-])o1", "values": [{"measurement": "Potency", "setting": "[1]", "value": "inactive"}, {"measurement": "Potency", "setting": "[2]", "value": "inactive"}, {"measurement": "Potency", "setting": "[3]", "value": "inactive"}, {"measurement": "outcome", "setting": "[4]", "value": "inactive"}, {"measurement": "Potency", "setting": "[5]", "value": "inactive"}, {"measurement": "Potency", "setting": "[6]", "value": "inactive"}, {"measurement": "Potency", "setting": "[7]", "value": "0.848 µM [inconclusive] (active)"}, {"measurement": "Potency", "setting": "[8]", "value": "0.168 µM (active)"}, {"measurement": "Potency", "setting": "Aromatase (Homo sapiens)", "value": "29.8 µM (active)"}]}
{"molecule": "CCC(=O)Oc1ccc(/C(CC)=C(\\CC)c2ccc(OC(=O)CC)cc2)cc1", "values": [{"measurement": "Potency", "setting": "[9]", "value": "48.6 µM (active)"}, {"measurement": "Potency", "setting": "[10]", "value": "54.5 µM (active)"}, {"measurement": "Potency", "setting": "[11]", "value": "48.6 µM (active)"}, {"measurement": "Potency", "setting": "[12]", "value": "inactive"}, {"measurement": "Potency", "setting": "[2]", "value": "54.5 µM (active)"}, {"measurement": "Potency", "setting": "[3]", "value": "30.6 µM (active)"}, {"measurement": "outcome", "setting": "[4]", "value": "inactive"}, {"measurement": "Potency", "setting": "[5]", "value": "54.9 µM [inconclusive] (active)"}, {"measurement": "Potency", "setting": "[6]", "value": "inactive"}, {"measurement": "Potency", "setting": "[7]", "value": "0.0014 µM [inconclusive] (active)"}, {"measurement": "activation", "setting": "[8]", "value": "77.1% (active)"}, {"measurement": "Potency", "setting": "[13]", "value": "61.1 µM (active)"}, {"measurement": "Potency", "setting": "[14]", "value": "inactive"}, {"measurement": "Potency", "setting": "Aromatase (Homo sapiens)", "value": "inactive"}]}
{"molecule": "C[Si](NC1CCCCC1)(NC1CCCCC1)NC1CCCCC1", "values": [{"measurement": "Potency", "setting": "[1]", "value": "inactive"}, {"measurement": "Potency", "setting": "[10]", "value": "61.1 µM (active)"}, {"measurement": "Potency", "setting": "[15]", "value": "inactive"}, {"measurement": "Potency", "setting": "[2]", "value": "inactive"}, {"measurement": "outcome", "setting": "[4]", "value": "inactive"}, {"measurement": "Potency", "setting": "[5]", "value": "inactive"}, {"measurement": "Potency", "setting": "[6]", "value": "inactive"}, {"measurement": "Potency", "setting": "[7]", "value": "inactive"}, {"measurement": "Potency", "setting": "[8]", "value": "inactive"}, {"measurement": "Potency", "setting": "[13]", "value": "inactive"}, {"measurement": "Potency", "setting": "[14]", "value": "inactive"}, {"measurement": "Potency", "setting": "Aromatase (Homo sapiens)", "value": "inactive"}]}
{"molecule": "CN1CCN(CCCN2c3ccccc3Sc3ccc(S(=O)(=O)N(C)C)cc32)CC1", "values": [{"measurement": "Potency", "setting": "[1]", "value": "inactive"}, {"measurement": "Potency", "setting": "[10]", "value": "inactive"}, {"measurement": "Potency", "setting": "[15]", "value": "inactive"}, {"measurement": "Potency", "setting": "[2]", "value": "14.3 µM (active)"}, {"measurement": "Potency", "setting": "[3]", "value": "11.4 µM (active)"}, {"measurement": "outcome", "setting": "[4]", "value": "inactive"}, {"measurement": "Potency", "setting": "[6]", "value": "inactive"}, {"measurement": "Potency", "setting": "[14]", "value": "inactive"}, {"measurement": "Potency", "setting": "Aromatase (Homo sapiens)", "value": "inactive"}]}
{"molecule": "CNC(=S)NC", "values": [{"measurement": "Potency", "setting": "[9]", "value": "61.1 µM (active)"}, {"measurement": "Potency", "setting": "[10]", "value": "43.3 µM (active)"}, {"measurement": "Potency", "setting": "[11]", "value": "61.1 µM (active)"}, {"measurement": "Potency", "setting": "[16]", "value": "inactive"}, {"measurement": "Potency", "setting": "[2]", "value": "inactive"}, {"measurement": "outcome", "setting": "[4]", "value": "inactive"}, {"measurement": "Potency", "setting": "[5]", "value": "inactive"}, {"measurement": "Potency", "setting": "[6]", "value": "inactive"}, {"measurement": "Potency", "setting": "[7]", "value": "inactive"}, {"measurement": "Potency", "setting": "[8]", "value": "inactive"}, {"measurement": "Potency", "setting": "[13]", "value": "inactive"}, {"measurement": "Potency", "setting": "[14]", "value": "inactive"}, {"measurement": "Potency", "setting": "Aromatase (Homo sapiens)", "value": "inactive"}]}
{"molecule": "CCC(Cc1ccccc1)(C(=O)c1ccc(N2CCOCC2)cc1)N(C)C", "note": "(stereo not given)", "values": [{"measurement": "Potency", "setting": "[9]", "value": "7.7 µM (active)"}, {"measurement": "Potency", "setting": "[10]", "value": "4.33 µM (active)"}, {"measurement": "Potency", "setting": "[11]", "value": "9.69 µM (active)"}, {"measurement": "Potency", "setting": "[15]", "value": "inactive"}, {"measurement": "Potency", "setting": "[2]", "value": "inactive"}, {"measurement": "Potency", "setting": "[3]", "value": "inactive"}, {"measurement": "outcome", "setting": "[4]", "value": "inactive"}, {"measurement": "Potency", "setting": "[5]", "value": "inactive"}, {"measurement": "Potency", "setting": "[6]", "value": "inactive"}, {"measurement": "Potency", "setting": "[7]", "value": "49 µM [inconclusive] (active)"}, {"measurement": "Potency", "setting": "[14]", "value": "inactive"}, {"measurement": "Potency", "setting": "Aromatase (Homo sapiens)", "value": "inactive"}]}
{"molecule": "CC(C)C(OC(=O)c1ccccc1)C(C)(C)COC(=O)c1ccccc1", "note": "(stereo not given)", "values": [{"measurement": "Potency", "setting": "[9]", "value": "21.7 µM (active)"}, {"measurement": "Potency", "setting": "[10]", "value": "27.3 µM (active)"}, {"measurement": "Potency", "setting": "[11]", "value": "24.3 µM (active)"}, {"measurement": "Potency", "setting": "[12]", "value": "inactive"}, {"measurement": "outcome", "setting": "[4]", "value": "inactive"}, {"measurement": "Potency", "setting": "[14]", "value": "inactive"}]}
